Unmarked numbers belong to inactive results. Inconclusive results are not listed. Activity calls are given as the source filed them. The call rests on the fitted dose curve.
biological target: Acetylcholinesterase (Homo sapiens) (UniProt P22303); test: Acetylcholinesterase (AChE) small molecule antagonists: colormetric cell-based qHTS assay (AID 1347395); conditions: SH-SY5Y cells AChE activity, colorimetric (Ellman); series mostly up to 115 µM; activity, negative = inhibition: at the top concentration; further: nearly all actives have a fitted effect of over 30% in size
Summary of the method: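 Colorimetric read-out: DTNB detects thiocholine released when cellular AChE in SH-SY5Y cells hydrolyses acetylthiocholine. Cells attached overnight, received compound for 30 min at 37 C, then substrate mix for 90 min at 37 C.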
On the % scale 0 is the no-effect control and ±100 the full control effect.

Sequence of Acetylcholinesterase (Homo sapiens) (P22303 whole entry, looked up): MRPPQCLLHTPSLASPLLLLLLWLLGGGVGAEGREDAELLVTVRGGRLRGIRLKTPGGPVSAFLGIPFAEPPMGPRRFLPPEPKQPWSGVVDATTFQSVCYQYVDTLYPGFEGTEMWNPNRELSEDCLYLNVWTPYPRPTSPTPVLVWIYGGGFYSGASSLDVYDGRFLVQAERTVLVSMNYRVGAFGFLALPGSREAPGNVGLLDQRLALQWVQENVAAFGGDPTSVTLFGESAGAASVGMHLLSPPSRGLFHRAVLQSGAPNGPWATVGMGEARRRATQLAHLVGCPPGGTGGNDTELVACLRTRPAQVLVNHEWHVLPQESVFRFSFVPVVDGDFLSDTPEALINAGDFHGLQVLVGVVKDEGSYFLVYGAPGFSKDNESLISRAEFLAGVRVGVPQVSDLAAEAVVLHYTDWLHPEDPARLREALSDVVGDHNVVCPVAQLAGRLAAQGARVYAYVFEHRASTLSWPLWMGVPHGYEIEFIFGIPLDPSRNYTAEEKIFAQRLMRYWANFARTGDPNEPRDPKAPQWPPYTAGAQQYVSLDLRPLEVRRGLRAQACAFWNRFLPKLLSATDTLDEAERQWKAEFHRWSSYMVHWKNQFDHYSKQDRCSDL

SMILES	Potency	activity, negative = inhibition
CCCCC(CC)CO (stereo not given)	inactive	–
COc1ccc(OC)c(N=Nc2c(O)ccc3ccccc23)c1	–	-0.0384%
CCCC(=O)OCCC(C)C	–	1.13%
O=C(NCCN1CCOCC1)c1ccc(Cl)cc1	–	-0.471% [at 52.9 µM]
O=C(O)c1cc(Cl)cc(Cl)c1O	–	8.39%
Cc1c(C(N)=O)cc([N+](=O)[O-])cc1[N+](=O)[O-]	inactive	–
CCCCNc1ccccc1	–	2.94%
Cc1ccc(C)c(C)c1	inactive	–
CC1=C2[C@@H]([C@H](C)CC[C@H]2/C=C(\C)C(=O)O)[C@H](O)C1	–	4.2%
C/C=C/c1ccc(O)c(OC)c1	inactive	–
Nc1ccn([C@H]2CS[C@@H](CO)O2)c(=O)n1	–	1.7%
CC1(C)Cc2cccc(N)c2O1	–	0.631%
Cc1ncc([N+](=O)[O-])n1C	inactive	–
COC(=O)CCCCC(=O)OC	inactive	–
Cc1ccccc1S(=O)(=O)O	–	2.31%
CCCOCCOCCO	–	2.9%
OCCCCC(O)CO (stereo not given)	–	-0.465%
O=C(O)Cn1cnnn1	–	0.252% [at 52.9 µM]
CCCCCCCCN(C)C	–	1.3%
O=C(O)c1cc(Br)c(O)c(Br)c1	–	-8.33%

SMILES	Potency	activity, negative = inhibition
N#Cc1ccccc1C#N	–	-3.08%
O=c1[nH]sc2cc(Cl)ccc12	–	2.89% [at 52.9 µM]
CC[C@]1(O)C[C@H]2CN(CCc3c([nH]c4ccccc34)[C@@](C(=O)OC)(c3cc4c(cc3OC)N(C=O)[C@H]3[C@@](O)(C(=O)OC)[C@H](OC(C)=O)[C@]5(CC)C=CCN6CC[C@]43[C@@H]65)C2)C1	–	0.925% [at 52.9 µM]
CC(=O)OCC(COC(C)=O)OC(C)=O	inactive	–
C=C(C)C(=O)Nc1ccc(Cl)c(Cl)c1	inactive	–
O=Cc1ccc(Cl)c(Cl)c1	–	-0.463%
c1ccc2sc(SN3CCOCC3)nc2c1	–	0.462% [at 52.9 µM]
COc1cc(/C=C/C(N)=O)cc(OC)c1OC	–	1.06% [at 52.9 µM]
CN(C)CCOC(C)(c1ccccc1)c1ccccn1 (stereo not given)	inactive	–
CC(=O)NCCCS(=O)(=O)O	–	0% [at 52.9 µM]
CCCCCC/C(C=O)=C\c1ccccc1	inactive	–
CC(O)C#CC(C)O (stereo not given)	–	-2.83%
CCN[C@H]1CN(CCCOC)S(=O)(=O)c2sc(S(N)(=O)=O)cc21	–	2.18% [at 52.9 µM]
Oc1ccc(O)c2c(O)cccc12	–	0.614%
O=Cc1cccc([N+](=O)[O-])c1	–	-3.45%
CCCCC=O	–	0.785%
O=c1[nH]cnc2nc[nH]c12	–	2.72% [at 52.9 µM]
O=C(O)CCCCCCCCCC(=O)O	–	2.98%
CCC(=O)/C=C/C1C(C)=CCCC1(C)C (stereo not given)	inactive	–
CCCCOC(=O)[C@H](C)O	–	-1.47%

biological target: Acetylcholinesterase (Homo sapiens) (UniProt P22303); test: Acetylcholinesterase (AChE) small molecule antagonists: enzyme-based qHTS assay (AID 1347397); conditions: Potency: AChE enzyme activity inhibition; outcome: AChE enzyme activity inhibition; series mostly up to 115 µM; activity change, negative = inhibition: at the top concentration; further: nearly all actives have a fitted effect of over 55% in size
Summary of the method: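 Human recombinant acetylcholinesterase; substrate acetylthiocholine; thiocholine quantified with DTNB (colorimetric). Compound preincubation 30 min RT; reaction 10 min RT.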

SMILES	Potency	activity change, negative = inhibition
CCCCC(CC)CO (stereo not given)	inactive	–
COc1ccc(OC)c(N=Nc2c(O)ccc3ccccc23)c1	–	2.05%
CCCC(=O)OCCC(C)C	–	0.79%
O=C(NCCN1CCOCC1)c1ccc(Cl)cc1	–	-0.401% [at 53 µM]
O=C(O)c1cc(Cl)cc(Cl)c1O	–	1.57%
Cc1c(C(N)=O)cc([N+](=O)[O-])cc1[N+](=O)[O-]	inactive	–
CCCCNc1ccccc1	–	1.96%
Cc1ccc(C)c(C)c1	inactive	–
CC1=C2[C@@H]([C@H](C)CC[C@H]2/C=C(\C)C(=O)O)[C@H](O)C1	–	0%
C/C=C/c1ccc(O)c(OC)c1	inactive	–
Nc1ccn([C@H]2CS[C@@H](CO)O2)c(=O)n1	–	-0.684%
CC1(C)Cc2cccc(N)c2O1	–	-0.207%
Cc1ncc([N+](=O)[O-])n1C	inactive	–
COC(=O)CCCCC(=O)OC	inactive	–
Cc1ccccc1S(=O)(=O)O	–	-2.45%
CCCOCCOCCO	–	0.553%
OCCCCC(O)CO (stereo not given)	–	-1.31%
O=C(O)Cn1cnnn1	–	0.168% [at 53 µM]
CCCCCCCCN(C)C	–	0.546%
O=C(O)c1cc(Br)c(O)c(Br)c1	–	0.116%

— PubChem BioAssay (Tox21)
